FBPA coupling cs: qHTS Assay for Inhibitors of Fructose-1,6-bisphosphate Aldolase from Giardia Lamblia: Coupling assay counterscreen | coupling enzyme system counterscreen, AmpLite Red fluorescence | activity change, negative = inhibition, % at 58.2 µM, hits read low | 290,000 tested, 0.67% active; in the data active = activity change below about -30%
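Final compound at 57.5 uM, incubated 10 min at RT with coupling enzyme reagent (glyceraldehyde-3-phosphate), then 20 min with substrate and AmpLite Red detection. Fluorescence read at 525/598 nm; tests interference with the coupling assay, not aldolase inhibition.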
Giardia killer: Small Molecules that selectively kill Giardia lamblia: qHTS; activity change, % at 7.66 µM, hits read low; Giardia lamblia trophozoite viability; 340,000 tested, 0.15% active; AID 540267, 2011; in the data active = activity change below about -80%; inconclusive = between about -30% and that limit;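 note: parasites exposed to compound for two days anaerobically before the ATP read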
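Viability, read as ATP luminescence: trophozoites at 100 cells/well, compound added, 48 hrs anaerobic at 37 deg C, then 15-30 min room-temperature development before reading.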
Sfp PPTase inh: qHTS Assay for Inhibitors of Bacillus subtilis Sfp phosphopantetheinyl transferase (PPTase) | 4'-phosphopantetheinyl transferase ffp (Bacillus subtilis), Q9F4F7 | Biochemical Sfp PPTase activity, qHTS | Potency, µM, without a hit: largest response in the series, negative = inhibition, usual class: inhibitors | 310,000 tested, 3.5% active | AID 1490, 2009;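 note: the enzyme is Sfp with the accession as filed and its product quenches rhodamine fluorescence; potency is the fitted concentration of half-maximal effect; 0% = enzyme reaction without inhibitor and -100% = no enzyme wells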
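Compounds were incubated with enzyme (final 15 nM) for 15 min at room temperature before substrate addition started the reaction. Fluorescence at 525 nm excitation, 598 nm emission was recorded immediately and after 30 minutes.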
ELG1 repair inh: qHTS screen for small molecules that inhibit ELG1-dependent DNA repair in human embryonic kidney (HEK293T) cells expressing luciferase-tagged ELG1; Potency, µM (doses to about 46.1 µM), inactives show at the top dose activity change, negative = inhibition, most hits filed as inhibitors; HEK293T ELG1-luciferase reporter, luminescence, 16 h; DNA damage induced by 5-fluorouridine; 330,000 tested, 2.3% active; note: potency is the fitted concentration of half-maximal effect; nearly all actives have a fitted effect of over 55% in size
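Reporter activity after DNA damage by 5-fluorouridine is monitored. Compound-treated cells incubate 16 hr at 37 °C, then ONE-Glo is added for 30 min before luminescence reading.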
Numbers without * were called inactive. The list is not random: actives were taken first. Their share in the collection is about 5.5%. Unless noted, calls come from the whole dose curve; as a rule, active = well fitted curve in the direction sought with a large enough effect; inconclusive = small, poorly fitted or top-dose-only effect, or another doubt; inactive = no such curve, though single readings can be large; an effect the other way counts as inactive or inconclusive. Unless noted, % is set by controls: 0 for no effect and ±100 for the full control effect.

Nc1c(C(=O)Nc2ccc(F)cc2)sc2nc(-c3ccco3)ccc12 was read as FBPA coupling cs -1.0, Giardia killer -0.3, Sfp PPTase inh 7.94µM* and ELG1 repair inh inconclusive.
Screening O=C(CSc1nnc(Cc2cccs2)n1Cc1ccco1)Nc1ccc(Cl)cc1Cl returned FBPA coupling cs 0.2, Giardia killer 6.8, Sfp PPTase inh 28.2µM* and ELG1 repair inh inconclusive.
For O=C(NCCS(=O)(=O)N1CCN(Cc2ccccc2)CC1)c1ccc(F)cc1 the results were Giardia killer -2.6 and ELG1 repair inh 13.1%.
C[C@H]1COC(=O)[C@@H](Cc2ccc(F)cc2)C/C=C\C[C@H](CC(=O)N(CCO)Cc2ccccc2)C(=O)N1 was read as Giardia killer 10.6 and ELG1 repair inh 14.4%.
`COC(=O)[C@H](Cc1ccccc1)[C@@H](C)OS(N)(=O)=O` gave FBPA coupling cs -1.5, Giardia killer -14.2, Sfp PPTase inh 8.0% and ELG1 repair inh 18.8%.
OC1CNc2c(ccc3ccccc23)C1 (stereo not given) was read as Giardia killer -3.8.
For O=C(Cn1ncn2c(cc3ccccc32)c1=O)NCc1ccco1 the results were FBPA coupling cs 0.5, Giardia killer 17.3, Sfp PPTase inh 22.4µM* and ELG1 repair inh 10.3%.
`Cc1ccccc1C(=O)N1CCC(C(=O)Nc2ccc(S(=O)(=O)N3CCCCC3)cc2)CC1` gave Giardia killer 7.1, Sfp PPTase inh 4.8% and ELG1 repair inh 14.6µM*.
CC(=O)c1cccc(-n2nnnc2SCC(=O)Nc2cccc(NC(=O)c3ccco3)c2)c1 was read as FBPA coupling cs 1.2, Giardia killer -1.8, Sfp PPTase inh 9.4% and ELG1 repair inh 18.4µM*.
Screening N#Cc1ccc(CS(=O)(=O)c2nc3ccccc3s2)cc1 returned FBPA coupling cs 0.9 and Sfp PPTase inh 14.3%.
`CC(=O)Nc1ccc(S(=O)(=O)N2CCN=C2SCc2ccc(C)cc2)cc1` gave Giardia killer 11.7, Sfp PPTase inh -0.1% and ELG1 repair inh inconclusive.
For COc1c(O)cc2c(c1O)[C@@H]1O[C@H](CO)[C@@H](O)[C@H](O)[C@H]1OC2=O the results were FBPA coupling cs -1.3, Giardia killer -18.5, Sfp PPTase inh 18.2% and ELG1 repair inh -5.9%.
For Cc1ccc(N/C=C/C(=O)C(C)(C)C)c(O)c1 the results were FBPA coupling cs -22.6, Giardia killer -3.9, Sfp PPTase inh 89.1µM* and ELG1 repair inh -6.4%.
Screening CCN(CC)S(=O)(=O)c1ccc(N2CCOCC2)c(NC(=O)c2cccc3ccccc23)c1 returned FBPA coupling cs 2.7, Giardia killer -10.1, Sfp PPTase inh 27.1% and ELG1 repair inh inconclusive.
For CCCCCn1cnc2c(=S)nc(N)[nH]c21 the results were FBPA coupling cs 0.3, Giardia killer -4.2, Sfp PPTase inh 2.51µM* and ELG1 repair inh 2.0%.
For O=c1cc(N2CCNCC2)oc2c(-c3ccccc3)cccc12 the results were FBPA coupling cs 1.6 and Sfp PPTase inh -1.1%.
Cc1cc(C(=O)N/N=C/c2c(C)nn(-c3ccccc3)c2C)n[nH]1 was read as FBPA coupling cs 2.4, Giardia killer 0.8, Sfp PPTase inh 9.7% and ELG1 repair inh inconclusive.
For Cc1ccc(S(=O)(=O)N(C)CCCC(=O)Nc2ccncc2)cc1 the results were FBPA coupling cs 0.3, Giardia killer -12.3, Sfp PPTase inh 10.6% and ELG1 repair inh 5.8µM*.
O=c1sc(/C=N/Nc2ccccc2)c(Cl)n1Cc1ccccc1 was read as FBPA coupling cs -3.7, Giardia killer 0.6, Sfp PPTase inh 50.1µM* and ELG1 repair inh inconclusive.
Clc1ccc2c(N/N=C/c3ccc(Br)cc3)ccnc2c1 was read as FBPA coupling cs 4.1, Giardia killer -95.6*, Sfp PPTase inh inconclusive and ELG1 repair inh 16.4µM*.
Screening Nc1c(S(=O)(=O)c2ccccc2)c2nc3ccccc3nc2n1Cc1ccco1 returned FBPA coupling cs 3.9, Giardia killer -2.3, Sfp PPTase inh 20µM* and ELG1 repair inh -3.4%.
For C=CC[C@@H](Cc1ccc(F)cc1)C(=O)OC[C@H]1CCCN1C(=O)[C@H](CC=C)CC(=O)N[C@H](CO)Cc1ccccc1 the results were Giardia killer 3.1 and ELG1 repair inh 23.1µM*.
